According to the supplement of paper PMC6555819:

Tests used:
Experiment in all cases: PBM binding z-score (relative to random genomic background probes); higher = stronger binding; sequences stand for … in GC…GCGATTGACAGCGTAGAATGAAGG
[1] = test system: FXR:RXRa (NR concentration 270 nM, RXRa partner concentration 90 nM)
How it was run: (§1)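 Each nuclear receptor dimer, without ligand, was incubated for 1 h on custom Agilent 4×180K protein-binding microarrays. Binding was detected with antibodies against each partner (one per run), and scanned fluorescence was regression-normalized. The binding z-scores are referenced to random human genomic background probes.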

[2] = test system: LXRa:RXRa (NR concentration 270 nM, RXRa partner concentration 90 nM)
How it was run: as §1

[3] = test system: LXRa homodimer (NR concentration 270 nM)
How it was run: as §1

[4] = test system: LXRb:RXRa (NR concentration 270 nM, RXRa partner concentration 90 nM)
How it was run: as §1

[5] = test system: LXRb homodimer (NR concentration 270 nM)
How it was run: as §1

[6] = test system: PPARa:RXRa (NR concentration 270 nM, RXRa partner concentration 90 nM)
How it was run: as §1

[7] = test system: PPARg:RXRa (NR concentration 180 nM, RXRa partner concentration 90 nM)
How it was run: as §1

[8] = test system: PPARg:RXRa 270nM:90nM, anti-RXR (NR concentration 270 nM, RXRa partner concentration 90 nM)
How it was run: as §1

[9] = test system: PPARg:RXRa 30nM:10nM, anti-RXR (NR concentration 30 nM, RXRa partner concentration 10 nM)
How it was run: as §1

[10] = test system: PPARg:RXRa 90nM:30nM, anti-RXR (NR concentration 90 nM, RXRa partner concentration 30 nM)
How it was run: as §1

[11] = test system: PPARg:RXRa DBDmut IVT, anti-RXR (DBD mutation: RXRa K156A/R161A, NR concentration 270 nM, RXRa partner concentration 90 nM)
How it was run: as §1

[12] = test system: PPARg:RXRa IVT, anti-PPARg (NR concentration 270 nM, RXRa partner concentration 90 nM)
How it was run: as §1

[13] = test system: PPARg DBDmut:RXRa IVT, anti-PPARg (DBD mutation: PPARg1 K132A/R137A, NR concentration 270 nM, RXRa partner concentration 90 nM)
How it was run: as §1

[14] = test system: PPARg DBDmut IVT, anti-PPARg (DBD mutation: PPARg1 K132A/R137A, NR concentration 270 nM)
How it was run: as §1

[15] = test system: PPARg homodimer (NR concentration 180 nM)
How it was run: as §1

[16] = test system: PXR:RXRa (NR concentration 270 nM, RXRa partner concentration 90 nM)
How it was run: as §1

[17] = test system: PXR homodimer (NR concentration 270 nM)
How it was run: as §1

[18] = test system: RARa:RXR (NR concentration 270 nM, RXRa partner concentration 90 nM)
How it was run: as §1

[19] = test system: RARa homodimer (NR concentration 270 nM)
How it was run: as §1

[20] = test system: RARb:RXRa (NR concentration 270 nM, RXRa partner concentration 90 nM)
How it was run: as §1

Sequence | PBM binding z-score [1] | PBM binding z-score [2] | PBM binding z-score [3] | PBM binding z-score [4] | PBM binding z-score [5] | PBM binding z-score [6] | PBM binding z-score [7] | PBM binding z-score [8] | PBM binding z-score [9] | PBM binding z-score [10] | PBM binding z-score [11] | PBM binding z-score [12] | PBM binding z-score [13] | PBM binding z-score [14] | PBM binding z-score [15] | PBM binding z-score [16] | PBM binding z-score [17] | PBM binding z-score [18] | PBM binding z-score [19] | PBM binding z-score [20]
CGAACTAGGTCAGAACAGGAAAGTGAAGGATGAT | 0.901 | 0.447 | -0.258 | 0.38 | -0.116 | 3.21 | 5.08 | 4.29 | 1.92 | 3.33 | 7.16 | 6.78 | 2.1 | 0.812 | 0.835 | 0.0929 | -0.161 | 0.482 | -0.00201 | 2.72
CGTCCAAGGTCAAGGTCAGTTAAAGAGACTCGAA | 7.98 | 6.08 | 1.79 | 4.95 | 1.26 | 6.11 | 6.45 | 6.18 | 2.97 | 5.03 | 3.64 | 4.64 | 0.996 | 0.327 | 3.84 | 5.2 | 1.12 | 5.74 | 1.83 | 5.81
TCTAGCAGCCCAGAGGGTCACTCAAGAGGTACGG | 0.547 | 0.531 | -0.652 | 1.01 | -1.12 | 1.92 | 0.566 | 1.13 | 1.45 | 1.2 | 0.523 | -0.253 | -0.749 | -0.961 | 0.154 | 1.3 | -0.683 | 2.44 | -0.794 | 1.81
GCGACTGGGGCATCAGCAGGTTAACATAACTTAA | -0.169 | -0.338 | -0.456 | 1.01 | -0.643 | 1.27 | 1.18 | 1.16 | 0.116 | 0.609 | 3.98 | 3.26 | -0.488 | -1.04 | 0.292 | 0.289 | -0.239 | 0.486 | -0.18 | 0.898
CCTAGCAGGCCAGGGTCACTCGAGCATTTCGCTT | 2.22 | 1.62 | -0.424 | 1.78 | -0.991 | 2.98 | 0.557 | 1.6 | -0.327 | 0.652 | 0.58 | 1.02 | -0.592 | -1.77 | 0.543 | 2.32 | -0.255 | 3.1 | -0.646 | 2.57
ACTACTAGTTGAGACGAGGGCAACCGATAGGTTG | 0.166 | -0.245 | -0.365 | -0.0617 | -0.193 | 0.173 | 0.721 | 0.0309 | -0.149 | -0.0878 | 0.0475 | 0.419 | 0.298 | 0.0425 | 0.265 | 1.22 | 0.4 | 0.775 | 0.103 | 0.93
GGAACGAGGCCATTCGAGTTGATAGCATGGCGAT | 0.572 | 0.106 | -0.48 | -0.483 | -0.846 | 0.013 | 0.591 | 0.257 | -0.557 | -0.163 | 2.23 | 1.22 | -0.239 | -0.906 | -0.779 | 1.73 | 0.561 | -0.0585 | -1.34 | 0.94
AATCCAGGGTCATCGTAGGCCAGAGTACGCACAG | 7.58 | 6.18 | 1.65 | 4.8 | 0.807 | 5.75 | 6.7 | 6.07 | 3.18 | 4.59 | 2.54 | 4.33 | 1.57 | 0.689 | 2.41 | 5.14 | 0.854 | 5.49 | 1.2 | 4.32
CGAACTAGTTCAGAACAGGACAGTGAAGGATGAT | 0.0852 | -0.165 | -0.0634 | -0.449 | -0.667 | -0.356 | 0.524 | -0.523 | -0.163 | -0.675 | -0.157 | -0.211 | 0.34 | 0.0845 | -0.297 | 0.137 | 0.378 | 0.131 | -0.252 | 0.618
GCGACTGGGGCAAAGCACGTTACCATAAGGTTGG | -0.454 | -0.482 | -0.763 | -0.305 | -0.971 | 0.875 | 1.7 | 2.21 | 0.24 | 1.62 | 4.44 | 3.18 | 0.131 | -0.127 | 0.0548 | -0.54 | -0.386 | -0.0632 | -0.156 | 0.573
CCAGACAGGTGGAAGGTAACTCAGTCTGGTACGC | -0.299 | -0.335 | -0.385 | -0.402 | -0.752 | 0.13 | 0.719 | 1.5 | -0.203 | 0.663 | -0.367 | -0.196 | -1.35 | -1.42 | 0.35 | -0.242 | -0.0179 | -0.223 | 0.246 | -0.313
GCTTATGGGTCAAAGGTTATAGCATGAATAGAAT | 6.45 | 5.27 | 0.469 | 5.46 | 0.477 | 6.76 | 11.9 | 10.1 | 10.2 | 11 | 7.1 | 7.2 | 2.03 | 2.31 | 2.17 | 5.71 | 0.209 | 7.4 | 1.13 | 4.41
CCTAGTTGGTCACGGTCACACACGCTATAGGTAC | 0.611 | 0.906 | 1.21 | 0.81 | 0.982 | 0.843 | 1.61 | 1.34 | 0.766 | 0.795 | 2.6 | 3.1 | 1.29 | 1.48 | 1.79 | 0.642 | 0.636 | 0.844 | 1.66 | 2.53
